Bioassay records from PubChem BioAssay.
Pf growth 48h: inhibits P. falciparum growth in the first generation, 48 h; Potency, µM (highest dose often 28.7 µM), actives largely listed as inhibitors; actives 5.9% (n = 310,000); P. falciparum luciferase growth in erythrocytes, 48 h
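Luciferase-expressing P. falciparum in infected erythrocytes (2% hematocrit, 0.1% parasitemia final) in RPMI 1640/0.5% Albumax were exposed to compound for 48 hours at 37 C, 5% CO2; growth read as luminescence.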
HCMV inh: human cytomegalovirus inhibition; HFF cells, HCMV-luciferase reporter, 72 h; stronger effect = lower value; activity change, negative = inhibition, % at 57.5 µM; actives 4.5% (n = 410,000); in the data active = activity change below about -60%; inconclusive = no clear call, values can overlap the other calls; inactive = above about -39%
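Compounds were evaluated in HFFs infected with an HCMV luciferase reporter virus (MOI 1 PFU/cell). Luciferase in lysates collected 72 h post infection served as the replication measure.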
HCV inhibitor: blocks hepatitis C virus. Huh7.5.1 HCVcc-Cre infection, luciferase reporter, 44 h. Potency, µM (series often up to 41.8 µM), usual class: inhibitors. actives 3.4% (n = 340,000). AID 651820
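HCVcc-Cre virus at an moi near 0.5 was added right after compound to cells cultured 4 h from seeding (1,000 cells/well). Luciferase activity was determined 44 h later, 15 min after substrate addition at RT.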
Pf growth 96h: P. falciparum growth inhibition at 96 hour, primary screen for plastid delayed-death inhibitors. Potency, µM (titrated, usually from 28.7 µM), hits mostly inhibitors. P. falciparum luciferase reporter growth, 96 h. actives 6.9% (n = 320,000). AID 504834
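Erythrocytes infected with luciferase-expressing P. falciparum were dispensed at 2% hematocrit and 0.05% parasitemia (final), then incubated with compounds 96 hours at 37 C in 5% CO2. Luminescence after detection reagent addition reported growth.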
Of the large screens only hits and unclear results are named; the others gave an inactive call; ! = not confirmed by another sample. In the library only some 13% were active in any assay of this set; here they are far more common. Unless noted, calls follow the shape of the dose curve; as a rule, active = well fitted inhibition curve with a large enough effect; inconclusive = small, poorly fitted or top-dose-only effect, or another doubt; inactive = no such curve, though single readings can be large or run the other way.

CCNc1nc(NCC)nc(N/N=C/c2ccc([N+](=O)[O-])o2)n1	HCMV inh inconclusive, Pf growth 96h 4.1µM (no result: Pf growth 48h)
COc1ccc(/C=N\NC(=O)c2ccccc2F)cc1COc1ccc(F)cc1	Pf growth 96h inconclusive
CC1CCCN(S(=O)(=O)c2ccc([N+](=O)[O-])cc2)C1 (centres undefined)	Pf growth 48h inconclusive
Cc1ccc(C2N(C)c3ccccc3-c3nc4ccccc4n32)o1 (centres undefined)	HCV inhibitor inconclusive, Pf growth 96h 3.7µM (no result: Pf growth 48h)
COCCN1CCCc2nc(-c3ccc(F)cc3)ccc21	none (no result: Pf growth 48h, HCV inhibitor, Pf growth 96h)
COC(=O)/C(=N/Nc1ccc(C)cc1)N1CCCc2ccccc21	Pf growth 48h inconclusive, HCMV inh inconclusive, HCV inhibitor inconclusive, Pf growth 96h 12µM
CCC(=O)Nc1ccc2c(c1)OC[C@@H](C)N(Cc1cccc(F)c1)C[C@@H](C)[C@@H](OC)CN(C)C2=O	none (no result: Pf growth 48h, HCV inhibitor, Pf growth 96h)
CCOC(=O)c1c(C)[nH]c(C=Nc2ccc(OC)cc2)c1O	Pf growth 96h 15µM
C/C(=N\NC(N)=S)C1C2C3CC4C5CC(C42)C1C53 (centres undefined)	Pf growth 48h inconclusive, HCMV inh -62.4, HCV inhibitor inconclusive, Pf growth 96h inconclusive
Cc1ccc(C(=O)OCC(=O)Nc2cc(C(C)(C)C)nn2-c2ccccc2)c(O)c1	Pf growth 48h inconclusive, HCV inhibitor inconclusive
CC(C)c1c(C(=O)Nc2ccccc2)c(-c2ccccc2)c(-c2ccc(F)cc2)n1CC[C@@H](O)C[C@@H](O)CC(=O)O	HCMV inh -66.6 (no result: Pf growth 48h, HCV inhibitor, Pf growth 96h)
CCOC(=O)N1CCN(C(=O)c2ccc3c(c2)N(C)C(=O)/C(=C\c2ccc(OCC)c(OC)c2)S3)CC1	Pf growth 48h 1.2µM, HCMV inh inconclusive, HCV inhibitor 10µM
COc1cc(C2CC(=O)N(CC(=O)Nc3ccccc3F)c3ccccc3S2)cc(OC)c1OC (centres undefined)	none (no result: Pf growth 48h, HCV inhibitor, Pf growth 96h)
CC(C)(C)C(=O)Nc1cc(-c2cccc(Br)c2)nn1-c1ccccc1	none (no result: Pf growth 48h, HCV inhibitor, Pf growth 96h)
O=C(Oc1ccccc1)N1CCOCC1	Pf growth 96h inconclusive
COc1ccc(OC)c(COC(=O)c2cc([N+](=O)[O-])ccc2N2CCOCC2)c1	Pf growth 48h 4.65µM, HCV inhibitor 8.91µM, Pf growth 96h 2.94µM
COC(=O)c1cc(OC)c(OC)cc1NC(=O)c1cccc(C)c1	Pf growth 48h inconclusive, HCMV inh inconclusive, HCV inhibitor inconclusive
CCOC(=O)N1CCN(C(=O)c2ccc3c(c2)sc2nc(-c4ccc(OC)cc4)cn23)CC1	Pf growth 48h inconclusive, HCV inhibitor 14.1µM! (no result: HCMV inh)
O=C(Nc1ccccc1Oc1cccnc1)C1CCCN(C/C=C/c2ccccc2)C1 (centres undefined)	Pf growth 48h 5.2µM, HCV inhibitor inconclusive, Pf growth 96h inconclusive
COc1ccccc1OCc1nc2ccccc2n1Cc1ccccc1	none (no result: Pf growth 48h, HCV inhibitor, Pf growth 96h)
Cn1c[n+](C)cc1-c1ccc(/C(N)=N/O)cc1	Pf growth 48h inconclusive, Pf growth 96h 4.7µM
Cc1cc(=O)oc2cc(OCC(=O)N3c4ccccc4CC3C)ccc12 (centres undefined)	Pf growth 48h inconclusive, Pf growth 96h inconclusive
O=C1/C(=C\c2cccc([N+](=O)[O-])c2O)SC(=S)N1Cc1ccccc1	Pf growth 48h inconclusive, HCMV inh -63.6
CC(C)CCn1c(=O)c(C(=O)Nc2ccccc2S(N)(=O)=O)c(O)c2ccccc21	HCMV inh -97, HCV inhibitor inconclusive (no result: Pf growth 96h)
CC(C)CC(=O)NC(=S)Nc1ccccc1N1CCCC1	Pf growth 48h inconclusive, Pf growth 96h inconclusive
Cc1cccc(CN2CCC(N3CC(C)OC(C)C3)CC2)c1 (centres undefined)	Pf growth 96h 11.7µM
CCOc1ccccc1NC(=O)c1cc(S(=O)(=O)NCc2ccco2)ccc1F	none
COc1ccc(/C=N/NC(=O)c2cc(C(C)(C)C)[nH]n2)cc1COc1ccc(F)cc1F	Pf growth 48h inconclusive, HCV inhibitor inconclusive, Pf growth 96h 13.1µM
O=C(NCc1ccccc1)C1CCCN(S(=O)(=O)c2ccc(F)cc2)C1 (centres undefined)	Pf growth 96h 12µM
CCN(CC)c1ccc(NC(=S)Nc2ccc(F)cc2)cc1	Pf growth 48h inconclusive, HCV inhibitor 11.2µM
CCC(=O)N1CCN(c2cc(N3CCCC3)c(F)cc2[N+](=O)[O-])CC1	HCMV inh inconclusive (no result: Pf growth 48h, Pf growth 96h)
COc1cccc(OC)c1OCc1cc(C2C3CCCC=C3C(C#N)=C(N)C2(C#N)C#N)c(C)cc1C (centres undefined)	Pf growth 48h inconclusive, Pf growth 96h 9.3µM
CC(=O)c1sc(NC(=O)COc2ccc(C(C)C)c(C)c2)nc1C	HCV inhibitor 2.5µM
CCNc1nc(Oc2ccc(C(=O)OCC)cc2)nc(SC)n1	Pf growth 48h 12µM, HCV inhibitor inconclusive
COc1ccc(C2C(C(=O)Nc3cc(C)on3)c3ccccc3C(=O)N2C)cc1OC (centres undefined)	Pf growth 48h inconclusive, Pf growth 96h inconclusive
CSc1ccc(CN2CCCC(N3CCN(c4ccccc4)CC3)C2)cc1 (centres undefined)	Pf growth 48h inconclusive, HCV inhibitor inconclusive, Pf growth 96h 9.3µM
Cc1cccc(NC(=O)CCCn2nc(C)c3c(C)n(-c4ccccc4)nc3c2=O)c1C	none (no result: Pf growth 48h, HCV inhibitor, Pf growth 96h)
CCOC(=O)c1cc(-c2ccccc2)n(-c2cccc(C(=O)Nc3ccc(OC)cc3)c2)c1C	HCMV inh active (no result: Pf growth 48h, HCV inhibitor, Pf growth 96h)
Brc1cccc(-c2nnn3c2nc(N2CCCCC2)c2ccccc23)c1	none (no result: Pf growth 48h, HCV inhibitor, Pf growth 96h)
Cc1ccnc(NC(=O)C2CCCN(c3ncnc4c3nc3n4CCCCC3)C2)c1 (centres undefined)	Pf growth 96h 10.4µM
CCOc1ccc(-n2c(SCC(=O)N3CCc4ccccc43)nc3c([nH]c4ccccc43)c2=O)cc1	none (no result: Pf growth 48h, HCV inhibitor, Pf growth 96h)
O=C(O)c1ccc(S(=O)(=O)NCc2ccc3c(c2)OCO3)cc1	none
CC(C)(C)c1cc(NC(=O)COC(=O)c2ccc(O)cc2O)n(-c2ccccc2)n1	Pf growth 48h inconclusive, HCV inhibitor inconclusive, Pf growth 96h inconclusive
CCSc1nnc(-c2cnn(-c3ccccc3)c2-n2cccc2)n1C	Pf growth 48h 10.4µM (no result: Pf growth 96h)
O=C(Nc1cc(F)cc(F)c1)c1ccc(NCCCN2CCCCCC2)c([N+](=O)[O-])c1	Pf growth 48h inconclusive, HCV inhibitor inconclusive, Pf growth 96h inconclusive
CCc1ccc(NC(=O)C2CCCN(S(=O)(=O)c3ccc(F)cc3)C2)cc1 (centres undefined)	none (no result: Pf growth 48h, HCV inhibitor, Pf growth 96h)
CCOc1ccc(C(c2c(O)cc(C)n(Cc3ccco3)c2=O)N2CCCCC2)cc1 (centres undefined)	none (no result: Pf growth 48h, HCV inhibitor, Pf growth 96h)
NC(=O)C1CCN(c2nc(-c3ccccc3)nc3c2oc2ccccc23)CC1	HCMV inh inconclusive, HCV inhibitor inconclusive, Pf growth 96h 1.5µM
CCC1CCCCN1CCCNC(=O)CSc1nc2nc(C)c(Cc3ccccc3Cl)c(C)n2n1 (centres undefined)	Pf growth 48h inconclusive
O=C(CCc1nnc2n(Cc3ccc(Cl)cc3)c(=O)c3ccccc3n12)NCCN1CCCC1	Pf growth 48h inconclusive, HCV inhibitor 3.5µM, Pf growth 96h inconclusive
COc1ccc2c(c1)c(C(=O)N/N=C/c1cn(C)c3ccccc13)c(C)n2C	none
Fc1ccc(C2=NOC(c3nnc(-c4ccccc4)o3)C2)cc1 (centres undefined)	HCMV inh -65
